Experimental data from PubChem BioAssay.
Unmarked numbers belong to inactive results. Unless noted, how the calls were made is not given here.

Assay: cell viability in Huh7 cells, primary screen, cytotoxicity control for HCV replication inhibitor project, CellTiter-Glo luminescence, basal, 48 h (AID 1143);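 further: Huh7 hepatoma cells carrying a hepatitis C replication reporter with no stimulus; test concentration not given here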
Settings: Huh7 HCV replicon, higher = more signal, called active from +8 up or from −8 down

Row | SMILES | z-score
1 | COc1cc2c(cc1OC)CN(C(=O)[C@H]1[C@@H]3C(=O)O[C@@H](c4ccccc4)[C@@H](c4ccccc4)N3[C@@H](c3ccc(O)cc3)[C@]13C(=O)Nc1ccc(C#CC4=CCCCC4)cc13)CC2 | -2.62
2 | Cc1ccc(S[C@]2(C(=O)NCC(C)C)CC(=O)N(Cc3cc(C(F)(F)F)cc(C(F)(F)F)c3)[C@@H]2c2ccc(CO)cc2I)cc1 | -1.19
3 | CCCC[C@@H]1C[C@H]1[C@@H](NC(=O)c1ccco1)c1ccc(C(=O)OC)cc1 | -1.88
4 | O=C1O[C@H](c2ccccc2)[C@H](c2ccccc2)N2[C@H]1[C@@H](C(=O)O)[C@]1(C(=O)Nc3ccc(C#CC4=CCCCC4)cc31)[C@H]2c1ccccc1OCCO | -4.67
5 | CC(=O)N1Cc2ccccc2C[C@@]2(COC(c3ccc(OCCCO)cc3)=N2)C1=O | -2.57

Assay: P. aeruginosa biofilm formation inhibitors, primary screen, PAO1 strain, BacTiter-Glo luminescence, LB-PBS (AID 1144)
Settings: 12 h, higher = more signal

Row | SMILES | z-score
6 | C[N+](C)(C)CCCCNC(=O)[C@H]1C[C@H]2C(=O)N[C@@H](Cc3ccccc3)C(=O)N2[C@H]1c1ccc(O)cc1 | 0.0228
7 | [N-]=[N+]=NCc1ccccc1C[C@]1(C(=O)N2CCOCC2)N=C(c2ccc(OCCCO)cc2)O[C@H]1c1ccccc1N=[N+]=[N-] | -0.447
8 | CC(=O)NCCCC[C@@H]1NC(=O)[C@@H]2C[C@H](C(=O)NCCCCN(C)C)[C@H](c3cccc(OCCO)c3)N2C1=O | -0.269
9 | COc1ccc(C(O)C2C=CC3C(=O)N(c4ccccc4)C(=O)C3N2Nc2ccc(C(C)C)cc2)cc1OCc1ccccc1 (stereo unspecified) | -2.09
10 | [N-]=[N+]=Nc1ccccc1[C@H]1OC(c2ccc(OCCCO)cc2)=N[C@@]1(Cc1ccccc1)C(=O)O | -0.0839
11 | O=C(NCc1ccccc1)[C@@]1(Cc2ccccc2)N=C(c2ccc(OCCCO)cc2)O[C@H]1c1ccccc1 | -0.883
12 | CCOC1=C2C(CN(S(=O)(=O)c3ccc(C)cc3)C2c2ccc(C)cc2)C2C(=O)N(c3ccccc3)C(=O)C2C1 (stereo unspecified) | -0.382
13 | CCOC(=O)C[C@H]1[C@H](OC(=O)c2ccc(C(=O)c3ccccc3)cc2)[C@@H](NC(=O)c2ccc(-c3ccccc3)cc2)c2cc(OCCCO)ccc2N1C(=O)c1ccccc1 | 0.0763
14 | COCCOC(=O)N1C(=O)[C@@]2(c3cc(C#Cc4ccc(OC)cc4)ccc31)[C@H](c1ccc(O)cc1)N1[C@H](c3ccccc3)[C@H](c3ccccc3)OC(=O)[C@H]1[C@@H]2C(=O)NC[C@H](O)c1ccccc1 | -0.88
15 | COc1ccc(C(=O)O[C@H]2CC[C@]3(C)C4=C(CCC3C2(C)C)[C@]2(C)CC[C@H]([C@H](C)CCCC(C)C)[C@@]2(C)CC4)cc1 (stereo partly specified) | -1.6
16 | COc1ccc(C(=O)Nc2ccc(CN3C(=O)[C@@]4(O[C@@H](CCn5cc([C@H](O)c6ccccc6)nn5)[C@H]([Si](C)(C)c5ccc(OC)cc5)[C@H]4C)c4ccccc43)cc2)cc1 | -0.576
17 | O=C1c2ccccc2[C@@]2(Cc3ccccc3N(CCN3CCOCC3)C2=O)[C@H](c2ccc(CO)cc2)N1Cc1ccccc1 | -1.33
18 | CC[C@@H]1C=C(C(=O)O)[C@H](c2ccco2)N1S(=O)(=O)c1ccc(C)cc1 | -0.187
19 | O=C1OCCC/C=C\[C@H]2OC34C=CCN(CCN5CCOCC5)C(=O)[C@H]3N(CCCO)C(=O)[C@@H]4C12 (stereo partly specified) | 1.46
20 | COC(=O)[C@@]1(Cc2ccccc2)[C@H]2c3cc(C(=O)N4CCCC4)n(Cc4nc5ccccc5[nH]4)c3C[C@H]2CN1C(=O)c1ccccc1 | -0.509
21 | CC(C)c1ccc(NN2C(C(O)C(c3ccccc3)c3ccccc3)C=CC3C(=O)N(c4ccccc4)C(=O)C32)cc1 (stereo unspecified) | -0.281
22 | C#CCN(Cc1ccccc1Br)C(/C=C/c1ccccc1)CO (stereo unspecified) | 0.825
23 | O=C1C2C=CC(C(O)c3c(F)cccc3Cl)N(Nc3ccccc3)C2C(=O)N1c1ccccc1 (stereo unspecified) | -0.48

Row | SMILES | z-score
24 | NC(=O)[C@@H]1[C@H]2C(=O)O[C@H](c3ccccc3)[C@H](c3ccccc3)N2[C@H](c2ccc(O)cc2)[C@@]12C(=O)Nc1ccc(C#CC3(O)CCCCCC3)cc12 | -0.269
25 | CCOC(=O)C[C@H]1[C@H](OC(=O)Cc2ccc3c(c2)OCO3)[C@@H](NC(=O)c2ccc3ccccc3c2)c2cc(OCCCO)ccc2N1C(=O)c1ccccc1 | -0.784
26 | CN(C)C(=O)[C@]1(Cc2ccccc2N=[N+]=[N-])N=C(c2ccc(OCCCO)cc2)O[C@@H]1c1ccccc1 | 1.77
27 | COC(=O)c1c(CC[C@@H](CO)NC(=O)N[C@@H](C)Cn2cc(C3(O)CCCCC3)nn2)oc(C(C)=O)c1C(=O)OC | -1.04
28 | O=C1C2C=CC(C(O)c3ccc(F)cc3)N(Nc3ccccc3F)C2C(=O)N1c1ccccc1 (stereo unspecified) | -0.746
29 | O=C(c1ccccc1)N1Cc2ccccc2[C@@H]2OC(c3ccc(OCCCO)cc3)=N[C@]2(Cc2ccccc2)C1=O | -0.554
30 | C=C(COC)/C(=C/C[C@H](OC(=O)c1ccncc1)c1ccc(OCCO)cc1)c1cnc2ccccc2c1 | 0.308
31 | COCCOC(=O)N1C(=O)[C@@]2(c3cc(C#CCNC(N)=O)ccc31)[C@H](C(=O)NC[C@H](O)c1ccccc1)[C@H]1C(=O)O[C@H](c3ccccc3)[C@H](c3ccccc3)N1[C@@H]2c1ccccc1OCCO | -0.0351
32 | COc1ccc([C@H]2C[C@H]3C(Br)=C[C@@H]2C(=O)[C@]32CO2)cc1 | 1.11
33 | C=CCOC(=O)[C@@H]1[C@H]2C(=O)O[C@H](c3ccccc3)[C@H](c3ccccc3)N2[C@H](c2ccc(OCCOC(=O)[C@@H]3C[C@@H]4C(=O)N[C@@H](Cc5ccccc5)C(=O)N4[C@@H]3c3ccc(O)cc3)cc2)[C@@]12C(=O)Nc1ccc(I)cc12 | -0.606
34 | O=C1OCC=C[C@H]2OC34C=CCN(c5ccc6ccccc6c5)C(=O)[C@H]3N(CCCCCCO)C(=O)[C@@H]4[C@@H]12 (stereo partly specified) | 3.31
35 | [N-]=[N+]=Nc1ccccc1C[C@]1(C(N)=O)N=C(c2ccc(OCCCO)cc2)O[C@H]1c1ccccc1 | -0.726
36 | O=C1OCCC/C=C\[C@H]2OC34C=CCN(Cn5nnc6ccccc65)C(=O)[C@H]3N(CCO)C(=O)[C@@H]4C12 (stereo partly specified) | -2.05
37 | COc1cc2c(cc1OC)CN(C(=O)[C@H]1[C@@H]3C(=O)O[C@@H](c4ccccc4)[C@@H](c4ccccc4)N3[C@@H](c3ccc(O)cc3)[C@]13C(=O)Nc1ccc(C#CC4=CCCCC4)cc13)CC2 | -0.693
38 | Cc1ccc(S[C@]2(C(=O)NCC(C)C)CC(=O)N(Cc3cc(C(F)(F)F)cc(C(F)(F)F)c3)[C@@H]2c2ccc(CO)cc2I)cc1 | -0.486
39 | CCCC[C@@H]1C[C@H]1[C@@H](NC(=O)c1ccco1)c1ccc(C(=O)OC)cc1 | -0.333
40 | O=C1O[C@H](c2ccccc2)[C@H](c2ccccc2)N2[C@H]1[C@@H](C(=O)O)[C@]1(C(=O)Nc3ccc(C#CC4=CCCCC4)cc31)[C@H]2c1ccccc1OCCO | -0.177
41 | CC(=O)N1Cc2ccccc2C[C@@]2(COC(c3ccc(OCCCO)cc3)=N2)C1=O | -0.957
